In PubChem BioAssay (NCATS):
Inconclusive results are not listed. Active and inactive are the calls of the source. Calls follow the shape of the dose curve; as a rule, active = well fitted curve in the direction sought with a large enough effect; inconclusive = small, poorly fitted or top-dose-only effect, or another doubt; inactive = no such curve, though single readings can be large; an effect the other way counts as inactive or inconclusive.

How the values were obtained:
[1] = qHTS of pediatric cancer cell lines to identify multiple opportunities for drug repurposing: Primary screen for Rh18 cells (AID 1347102); also: nearly all actives have a fitted effect of over 65% in size
In short: (§1)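 Cells (500-1,000/well) in growth media were settled 5 h at 37 degrees C, then given compounds for 48 h. Viability was read as CellTiter-Glo luminescence. Primary runs used MIPE at 11 points (0.78 nM-46 µM) and NPC at 8 points (0.59 nM-46 µM); follow-ups used 11 points.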

[2] = qHTS of pediatric cancer cell lines to identify multiple opportunities for drug repurposing: Primary screen for OHS-50 cells (AID 1347103); also: nearly all actives have a fitted effect of over 40% in size
In short: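 Cells (500-1,000/well) rested 5 h, then received compounds for 48 h; metabolically active cells were measured by CellTiter-Glo luminescence. Final concentrations spanned up to 46 µM (MIPE, 11-point) or 0.59 nM-46 µM (NPC, 8-point) in primary screens, 11-point in follow-ups.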

[3] = qHTS of pediatric cancer cell lines to identify multiple opportunities for drug repurposing: Primary screen for RD cells (AID 1347104); also: nearly all actives have a fitted effect of over 55% in size
In short: (§2)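 Cells seeded at 500-1,000 cells/well in growth media, rested 5 hours at 37 degrees C, 5% CO2, then dosed; MIPE compounds at 11-point (from 0.78 nM) and NPC at 8-point (from 0.59 nM) final concentrations. Viability by CellTiter-Glo luminescence after 48 hours.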

[4] = qHTS of pediatric cancer cell lines to identify multiple opportunities for drug repurposing: Primary screen for MG 63 (6-TG R) cells (AID 1347105); also: nearly all actives have a fitted effect of over 50% in size
In short: as §2

[5] = qHTS of pediatric cancer cell lines to identify multiple opportunities for drug repurposing: Primary screen for control Hh wild type fibroblast cells (AID 1347106); also: nearly all actives have a fitted effect of over 55% in size;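 as to activity change, negative = cytotoxic: a drop in luminescence marks cytotoxicity and a rise apparent proliferation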
In short: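 Viability after 48 h compound treatment at 37C, 500-1,000 cells/well, read as ATP luminescence with CellTiter-Glo. Primary screens used 11-point (MIPE, 0.78 nM-46 µM) or 8-point (NPC, 0.59 nM-46 µM) final concentrations; follow-up screens used 11-point dilutions.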

[6] = qHTS of pediatric cancer cell lines to identify multiple opportunities for drug repurposing: Primary screen for Rh30 cells (AID 1347107); also: nearly all actives have a fitted effect of over 75% in size
In short: as §1

[7] = qHTS of pediatric cancer cell lines to identify multiple opportunities for drug repurposing: Primary screen for Rh41 cells (AID 1347108); also: nearly all actives have a fitted effect of over 70% in size;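 as to activity change, negative = cytotoxic: luminescence drop marks cytotoxic hits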
In short: as §2

[8] = qHTS of pediatric cancer cell lines to identify multiple opportunities for drug repurposing: Confirmatory screen for NB1643 cells (AID 1347109); also: nearly all actives have a fitted effect of over 45% in size
In short: as §1

[9] = qHTS of pediatric cancer cell lines to identify multiple opportunities for drug repurposing: Confirmatory screen for A673 cells (AID 1347110);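 also: cells exposed to compound for 48 h before the viability read; nearly all actives have a fitted effect of over 65% in size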
In short: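 Concentration-response curves came straight from titrations: 11 points (0.78 nM to 46 µM) for MIPE and several concentrations (0.59 nM to 46 µM) for NPC in primary, 11 points in follow-up. Readout: ATP luminescence at 48 h.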

[10] = qHTS of pediatric cancer cell lines to identify multiple opportunities for drug repurposing: Confirmatory screen for SK-N-MC cells (AID 1347111);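 also: cells exposed to compound for 48 h before the readout; nearly all actives have a fitted effect of over 70% in size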
In short: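 Metabolically active cells were quantified by ATP-dependent luminescence (CellTiter-Glo, 15 min at room temperature) following 48 h treatment. Cells had been plated at 500-1,000 per well and settled for 5 h beforehand.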

[11] = qHTS of pediatric cancer cell lines to identify multiple opportunities for drug repurposing: Confirmatory screen for BT-12 cells (AID 1347112); also: nearly all actives have a fitted effect of over 55% in size
In short: as §1

[12] = qHTS of pediatric cancer cell lines to identify multiple opportunities for drug repurposing: Confirmatory screen for LAN-5 cells (AID 1347113); also: nearly all actives have a fitted effect of over 65% in size
In short: as §1

[13] = qHTS of pediatric cancer cell lines to identify multiple opportunities for drug repurposing: Confirmatory screen for DAOY cells (AID 1347114); also: nearly all actives have a fitted effect of over 65% in size
In short: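 Viability measured as metabolically active cells via CellTiter-Glo luminescence following 48 hours of compound exposure, 11-point dilutions in confirmatory testing. 500-1,000 cells/well plated 5 hours before dosing; controls were DMSO and 2.3 µM bortezomib.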

[14] = qHTS of pediatric cancer cell lines to identify multiple opportunities for drug repurposing: Confirmatory screen for NB-EBc1 cells (AID 1347115);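 also: cells exposed to compound for 48 h before the viability read; nearly all actives have a fitted effect of over 45% in size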
In short: as §1

[15] = qHTS of pediatric cancer cell lines to identify multiple opportunities for drug repurposing: Confirmatory screen for BT-37 cells (AID 1347117); settings: BT-37 pediatric cancer cells, viability; activity change, negative = cytotoxic: at 45.9 µM (top of the series); also: nearly all actives have a fitted effect of over 55% in size
In short: as §1

[16] = qHTS of pediatric cancer cell lines to identify multiple opportunities for drug repurposing: Confirmatory screen for MG 63 (6-TG R) cells (AID 1347119); also: nearly all actives have a fitted effect of over 55% in size
In short: as §1

[17] = qHTS of pediatric cancer cell lines to identify multiple opportunities for drug repurposing: Confirmatory screen for U-2 OS cells (AID 1347122); also: nearly all actives have a fitted effect of over 65% in size
In short: as §1

Measured: Potency
Potency is read from the fitted curve at half-maximal effect.

CC(C)OC(=O)[C@H](C)N[P@](=O)(OC[C@H]1O[C@@H](n2ccc(=O)[nH]c2=O)[C@](C)(F)[C@H]1O)Oc1ccccc1
inactive: [1] | [2] | [3] | [4] | [5] | [6] | [7]

C[C@](Cc1c[nH]c2ccccc12)(NC(=O)OC1C2CC3CC(C2)CC1C3)C(=O)NC[C@H](NC(=O)CCC(=O)O)c1ccccc1 (stereo partly specified)
inactive: [1] | [2] | [3] | [4] | [5] | [6] | [7]

O=C1CSC(=O)N1C(CCc1ccncc1)COc1ccc(-c2cccc([N+](=O)[O-])c2)cc1 (stereo unspecified)
active: [2] 4.85 µM
inactive: [1]

O=C(NNC(=O)c1ccc(CNS(=O)(=O)c2ccc(F)c(Cl)c2)cc1)c1ccccc1
inactive: [1] | [2] | [3] | [4] | [5] | [6] | [7]

C=C1C(=O)O[C@H]2[C@@H]1CCC(C)=CCC[C@@]1(C)O[C@@H]21
active: [1] 23.5 µM | [2] 4.85 µM | [3] 18.7 µM | [4] 9.35 µM | [6] 18.7 µM | [7] 11.8 µM
inactive: [5]

O=C(CN1C(=O)C2(CCCC2)NC[C@H]1c1cc(F)cc(F)c1)Nc1ccc2c(c1)C[C@@]1(C2)C(=O)Nc2ncccc21
inactive: [1] | [2] | [3] | [4] | [5] | [6] | [7]

C[C@H](CCC(=O)O)[C@H]1CC[C@H]2[C@@H]3[C@H](O)C[C@@H]4C[C@H](O)CC[C@]4(C)[C@@H]3CC[C@]12C
inactive: [1] | [2] | [3] | [4] | [5] | [6] | [7]

NC1=N[C@H]2[C@H](CS[C@H]2CCCCC(=O)O)N1
inactive: [1] | [2] | [3] | [4] | [5] | [6] | [7]

Nc1nc(=O)n([C@H]2C[C@H](O)[C@@H](CO)O2)cc1F
inactive: [1] | [2] | [3] | [4] | [5] | [6] | [7]

OCCNC1CCCc2c1[nH]c1ccc(-c3ccccc3)cc21 (stereo unspecified)
active: [1] 20.9 µM | [2] 24.3 µM | [3] 33.2 µM
inactive: [4] | [5]

CN(C)c1ccc(C(=O)NCCCCCCC(=O)NO)cc1
active: [1] 0.0935 µM | [2] 0.344 µM | [3] 2.09 µM | [4] 2.35 µM | [5] 3.72 µM | [6] 2.35 µM | [7] 0.935 µM | [8] 1.17 µM | [9] 1.85 µM | [10] 1.04 µM | [11] 13.1 µM | [12] 1.85 µM | [13] 3.29 µM | [14] 2.33 µM | [15] 1.65 µM | [16] 1.47 µM | [17] 1.47 µM

CC(=O)NC(CS)C(=O)O (stereo unspecified)
inactive: [1] | [2] | [3] | [4] | [5] | [6] | [7]

CC(=O)N[C@@H]1[C@H](O[C@@H]2c3ccc(c(Cl)c3)Oc3cc4cc(c3O[C@H]3O[C@H](CO)[C@@H](O)[C@H](O)[C@H]3NC(=O)CCCCCCCC(C)C)Oc3ccc(cc3Cl)C[C@H]3NC(=O)[C@H](N)c5ccc(O)c(c5)Oc5cc(O)cc(c5)[C@H](NC3=O)C(=O)N[C@H]4C(=O)N[C@H]3C(=O)N[C@@H]2C(=O)N[C@@H](C(=O)O)c2cc(O)cc(O[C@H]4O[C@H](CO)[C@@H](O)[C@H](O)[C@H]4O)c2-c2cc3ccc2O)O[C@H](CO)[C@@H](O)[C@@H]1O
inactive: [1] | [2] | [3] | [4] | [5] | [6] | [7]

CC(=O)N[C@H]1[C@@H]([C@H](O)[C@H](O)CO)OC(C(=O)O)=C[C@@H]1N=C(N)N
inactive: [1] | [2] | [3] | [4] | [5] | [6] | [7]

Cc1cncc2cccc(S(=O)(=O)N3CCCN(C(=O)CN)C[C@@H]3C)c12
inactive: [1] | [2] | [3] | [4] | [5]

CC(=O)OCC(=O)[C@@]1(O)CC[C@H]2[C@@H]3CCC4=CC(=O)CC[C@]4(C)[C@@H]3C(=O)C[C@@]21C
inactive: [1] | [2] | [3] | [4] | [5] | [6] | [7]

NC(=O)c1cccc(-c2cccc(OC(=O)NC3CCCCC3)c2)c1
inactive: [1] | [2] | [3] | [4] | [5] | [6] | [7]

CC(C)(C)[N+]([O-])=Cc1ccc(S(=O)(=O)O)cc1S(=O)(=O)O
inactive: [1] | [2] | [3] | [4] | [5] | [6] | [7]

CCCCCCCCCCCCCCCC(=O)OC[C@@H](NC(=O)C(Cl)Cl)[C@H](O)c1ccc([N+](=O)[O-])cc1
inactive: [1] | [2] | [3] | [4] | [5] | [6] | [7]

c1cc(CN2CCCNCCNCCCNCC2)ccc1CN1CCCNCCNCCCNCC1
inactive: [1] | [2] | [3] | [4] | [5] | [6] | [7]
